Measurements from PubChem BioAssay.
Calls of active or inactive are those of the source.

Assays:
[1] = small molecules captured by biotinylated probe aFSTL3 – biochemical, small-molecule microarray, fluorescence 635/667, stem cell growth factor project, primary screen (AID 1064); settings: higher = more signal;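 also: measures binding of the biotinylated anti-FSTL3 antibody to printed compounds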
[2] = binders from COS7 lysate, DM2A8 probe, primary screen, torsin A project, cell lysate, small-molecule microarray, fluorescence 635/667 (AID 1065); settings: higher = more signal, COS7 lysate expressing mutant human TOR1A
[3] = small molecules captured by biotinylated probe aFGF2 – biochemical, small-molecule microarray, fluorescence 635/667, stem cell growth factor project, primary screen (AID 1067); settings: higher = more signal;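 also: measures binding of biotinylated aFGF2 protein to printed compounds on slides; z-score merges feature fluorescence and signal-to-noise across triplicate slides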
[4] = small molecules captured by biotinylated probe aFGF10 – biochemical, small-molecule microarray, fluorescence 635/667, stem cell growth factor project, primary screen (AID 1071); settings: higher = more signal;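 also: score merges 667 nm spot intensity and signal to noise from triplicate slides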
[5] = biological target: Neurogenic locus notch homolog protein 2 (Homo sapiens) (UniProt Q04721); test: small molecules binding Notch2 protein – biochemical, small-molecule microarray, 635 nm fluorescence, stem cell growth factors, primary screen (AID 1073); settings: higher = more signal
[6] = biological target: Pro-neuregulin-1, membrane-bound isoform (Homo sapiens) (UniProt Q02297); test: small molecules binding neuregulin-1 protein – biochemical, small-molecule microarray, fluorescence 635/667, psychiatric disease protein project, primary screen (AID 1075); settings: NRG1 binding, 635 nm fluorescence, higher = more signal;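 also: score combines 667 nm spot fluorescence with signal to noise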
[7] = test system: Neuregulin-1 EGF-like domain; test: small molecules binding NRG1 EGF domain – biochemical, small-molecule microarray, 635 nm fluorescence, primary screen (AID 1081); settings: higher = more signal;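 also: binding of the protein to compounds printed on small-molecule microarray slides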
[8] = FRG1 expression reporter modulators in myotubes – cell-based, C2C12 myotubes, firefly/Renilla luciferase, luminescence, FRG1 inhibition for FSHD, primary screen (AID 1084); settings: FRG1 promoter luciferase, higher = more signal, called active from +8 up or from −8 down
[9] = small molecules captured by biotinylated probe aFST – biochemical, small-molecule microarray, fluorescence 635/667, stem cell growth factor project, primary screen (AID 1086); settings: higher = more signal;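 also: score merges 667 nm fluorescence with signal-to-noise of each printed compound spot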
[10] = binders of probe aHhip on microarray, primary screen, stem cell growth factor project, biochemical, small-molecule microarray, fluorescence 635/667 (AID 1087); settings: higher = more signal;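 also: score merges spot fluorescence at 667nm with spot signal to noise ratio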

Sequence of Pro-neuregulin-1, membrane-bound isoform (Homo sapiens) (Q02297 whole entry, looked up, the tested form may be a part, canonical isoform): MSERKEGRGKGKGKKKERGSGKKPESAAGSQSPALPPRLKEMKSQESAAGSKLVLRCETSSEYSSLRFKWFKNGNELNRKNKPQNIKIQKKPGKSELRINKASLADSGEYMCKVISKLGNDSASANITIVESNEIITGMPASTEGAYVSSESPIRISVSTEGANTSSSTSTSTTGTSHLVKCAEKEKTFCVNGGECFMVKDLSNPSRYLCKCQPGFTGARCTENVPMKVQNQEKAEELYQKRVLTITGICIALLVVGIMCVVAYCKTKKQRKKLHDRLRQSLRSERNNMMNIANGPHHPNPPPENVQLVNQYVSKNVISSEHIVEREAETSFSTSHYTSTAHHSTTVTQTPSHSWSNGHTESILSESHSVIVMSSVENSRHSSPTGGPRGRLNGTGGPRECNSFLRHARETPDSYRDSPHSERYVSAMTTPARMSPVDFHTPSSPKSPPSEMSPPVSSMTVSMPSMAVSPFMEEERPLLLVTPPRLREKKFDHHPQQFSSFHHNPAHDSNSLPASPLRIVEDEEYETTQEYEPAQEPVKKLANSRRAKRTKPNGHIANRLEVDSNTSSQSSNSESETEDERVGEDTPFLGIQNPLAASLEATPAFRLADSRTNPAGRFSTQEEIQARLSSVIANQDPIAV
Sequence of Neurogenic locus notch homolog protein 2 (Homo sapiens) (Q04721 whole entry, looked up, canonical isoform): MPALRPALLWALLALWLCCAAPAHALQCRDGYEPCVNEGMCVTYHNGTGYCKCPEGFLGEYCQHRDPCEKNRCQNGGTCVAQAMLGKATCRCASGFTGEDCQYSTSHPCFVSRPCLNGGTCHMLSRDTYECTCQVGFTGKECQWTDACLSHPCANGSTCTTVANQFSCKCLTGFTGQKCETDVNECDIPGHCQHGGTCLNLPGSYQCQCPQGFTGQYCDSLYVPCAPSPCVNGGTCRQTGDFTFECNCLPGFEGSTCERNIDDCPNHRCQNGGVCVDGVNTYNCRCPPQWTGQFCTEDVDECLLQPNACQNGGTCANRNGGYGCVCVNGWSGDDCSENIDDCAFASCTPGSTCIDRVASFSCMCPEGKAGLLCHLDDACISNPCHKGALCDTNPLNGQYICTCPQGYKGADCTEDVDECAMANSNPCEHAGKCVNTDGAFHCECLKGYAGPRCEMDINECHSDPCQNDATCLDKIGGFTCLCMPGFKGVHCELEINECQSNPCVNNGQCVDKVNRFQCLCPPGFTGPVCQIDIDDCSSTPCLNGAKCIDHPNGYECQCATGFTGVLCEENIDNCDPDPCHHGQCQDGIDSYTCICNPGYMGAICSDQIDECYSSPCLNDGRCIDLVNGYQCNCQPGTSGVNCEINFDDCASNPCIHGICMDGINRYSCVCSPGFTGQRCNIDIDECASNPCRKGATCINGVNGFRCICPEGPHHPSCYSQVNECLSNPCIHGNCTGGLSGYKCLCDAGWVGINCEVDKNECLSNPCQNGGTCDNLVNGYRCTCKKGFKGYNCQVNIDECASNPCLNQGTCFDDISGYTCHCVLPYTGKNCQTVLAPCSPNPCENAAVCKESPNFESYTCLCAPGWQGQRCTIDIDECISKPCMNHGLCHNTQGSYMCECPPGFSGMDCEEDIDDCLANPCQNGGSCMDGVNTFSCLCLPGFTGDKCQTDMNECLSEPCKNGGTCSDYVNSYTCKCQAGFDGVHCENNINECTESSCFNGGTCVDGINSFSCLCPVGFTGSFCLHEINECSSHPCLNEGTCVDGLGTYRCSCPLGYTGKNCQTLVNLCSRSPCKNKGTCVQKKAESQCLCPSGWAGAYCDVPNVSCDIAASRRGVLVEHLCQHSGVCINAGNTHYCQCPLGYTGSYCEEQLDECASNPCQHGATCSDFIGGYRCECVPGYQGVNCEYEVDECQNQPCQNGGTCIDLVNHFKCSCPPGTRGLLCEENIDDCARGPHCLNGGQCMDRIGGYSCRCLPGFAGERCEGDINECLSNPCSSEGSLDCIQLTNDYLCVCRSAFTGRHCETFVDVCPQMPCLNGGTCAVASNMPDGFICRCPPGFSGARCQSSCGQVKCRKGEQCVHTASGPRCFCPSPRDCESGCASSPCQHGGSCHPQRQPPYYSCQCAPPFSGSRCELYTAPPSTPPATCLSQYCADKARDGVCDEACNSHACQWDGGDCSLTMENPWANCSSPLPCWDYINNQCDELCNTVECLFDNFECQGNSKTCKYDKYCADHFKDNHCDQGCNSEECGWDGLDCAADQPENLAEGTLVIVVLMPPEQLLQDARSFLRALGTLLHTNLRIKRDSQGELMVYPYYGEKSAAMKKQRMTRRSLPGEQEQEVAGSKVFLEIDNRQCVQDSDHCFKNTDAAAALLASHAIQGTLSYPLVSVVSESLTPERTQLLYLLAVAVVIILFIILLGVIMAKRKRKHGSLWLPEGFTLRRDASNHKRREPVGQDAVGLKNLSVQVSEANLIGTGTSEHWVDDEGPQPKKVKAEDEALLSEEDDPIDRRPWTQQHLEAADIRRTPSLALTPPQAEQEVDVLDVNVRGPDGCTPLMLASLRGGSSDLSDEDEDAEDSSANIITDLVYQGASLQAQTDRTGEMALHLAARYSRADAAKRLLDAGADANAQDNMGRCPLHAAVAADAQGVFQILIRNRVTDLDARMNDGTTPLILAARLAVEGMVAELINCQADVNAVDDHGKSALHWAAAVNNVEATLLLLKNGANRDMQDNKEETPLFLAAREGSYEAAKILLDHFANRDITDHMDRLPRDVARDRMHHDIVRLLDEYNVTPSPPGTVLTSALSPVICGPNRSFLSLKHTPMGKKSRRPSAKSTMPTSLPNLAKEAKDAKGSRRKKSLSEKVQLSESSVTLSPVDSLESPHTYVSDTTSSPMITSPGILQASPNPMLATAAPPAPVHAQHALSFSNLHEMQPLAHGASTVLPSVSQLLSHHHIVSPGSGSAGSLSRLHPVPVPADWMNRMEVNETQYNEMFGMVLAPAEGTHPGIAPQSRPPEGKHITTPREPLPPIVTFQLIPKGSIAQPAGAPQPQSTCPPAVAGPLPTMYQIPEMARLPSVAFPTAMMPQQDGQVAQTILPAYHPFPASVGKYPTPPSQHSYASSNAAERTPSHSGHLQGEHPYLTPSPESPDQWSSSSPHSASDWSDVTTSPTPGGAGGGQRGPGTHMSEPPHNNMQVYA

Structure (SMILES) | composite z-score [1] | composite z-score [2] | composite z-score [3] | composite z-score [4] | composite z-score [5] | composite z-score [6] | composite z-score [7] | z-score [8] | composite z-score [9] | composite z-score [10]
O=C1[C@H]2[C@H]3[C@H](O)[C@H](O)CC(=NOC[C@@H](O)COCc4ccco4)[C@H]3CC[C@H]2C(=O)N1c1ccc(F)cc1F | -0.191 | 0.862 | -0.142 | 0.0434 | -0.853 | -0.452 | 1.23 | -1.53 (inactive) | -0.999 | -0.0047
C#CCCCON=C1C[C@@H](O)[C@@H](O)[C@@H]2[C@@H]3C(=O)N(C(C)(C)C)C(=O)[C@@H]3CC[C@H]12 | 1.86 | 1.01 | -0.0245 | -0.104 | 0.162 | -0.431 | -0.58 | -0.247 (inactive) | 0.774 | -0.122
CC(=O)Nc1ccc([C@@H]2N[C@H](C(=O)O)CC[C@H]2C)cc1 | -0.508 | 0.301 | -0.135 | 0.426 | 0.785 | 0.0589 | 0.151 | 0.564 (inactive) | 0.296 | -0.0618
COc1ccc(COC(=O)NN=C2C[C@@H](O)[C@@H](O)[C@@H]3[C@@H]4C(=O)N(C5CCCCC5)C(=O)[C@@H]4CC[C@H]23)cc1 | 1.21 | 0.588 | -0.0784 | -0.396 | -0.961 | -0.255 | -0.194 | 0.248 (inactive) | 0.524 | -0.409
CCCCC#C[C@@H]1C=C[C@H](OC(C)=O)[C@@H](COC(C)=O)O1 | -0.515 | 0.37 | -0.112 | 0.319 | 0.617 | 0.304 | 0.0329 | -1.28 (inactive) | 0.0643 | -0.134
CCOC(=O)[C@H](Cc1ccccc1)NC(=O)CCC1CC(OC(=O)NCCc2ccc(F)cc2)CC2(CCCC(COC(=O)NCCCN3CCCC3=O)O2)O1 (stereo not given in full) | -0.478 | 0.291 | -0.0628 | 0.328 | 1.16 | 0.533 | 0.394 | -1.9 (inactive) | 0.326 | -0.0994
COC(=O)[C@@H]1CC[C@H](C)[C@@H](c2ccc(C)cc2)N1C(=O)c1ccc(C=NOC[C@@H](C)[C@H](OCc2ccccc2)C(C)C)cc1 | -0.613 | 0.191 | -0.0707 | 0.41 | 1.13 | 0.855 | 1 | -0.229 (inactive) | 0.38 | 0.0373
C[C@@H](c1ccccc1)N1C(=O)[C@H]2[C@H]3[C@H](O)[C@H](O)CC(=O)[C@H]3CC[C@H]2C1=O | -0.483 | 0.107 | -0.0878 | 0.443 | 0.896 | 0.286 | 0.477 | -0.12 (inactive) | 0.0442 | -0.0994
Cc1ccc(S(=O)(=O)N[C@H]2COC(=O)CC=C[C@H](C)[C@@H](NS(=O)(=O)c3ccc(C)cc3)COC(=O)CC=C[C@@H]2C)cc1 | -0.546 | 0.391 | 0.16 | 0.395 | 0.434 | -0.107 | 0.0446 | 1.41 (inactive) | -0.118 | 0.166
CCCCC#C[C@@H]1C=C[C@H](Oc2cc(OC)c(OC)c(OC)c2)[C@@H](COC(=O)OCC)O1 | -0.682 | -0.0561 | -0.116 | -0.0152 | -0.526 | -0.158 | -0.365 | -0.214 (inactive) | -0.311 | 0.141
CC(CCN1CCc2nc(-c3ccccc3)c(-c3ccccc3)cc2C1)=NOC[C@@H](O)[C@H]1O[C@@H]2OC(C)(C)O[C@@H]2[C@H]1O | -0.621 | 0.59 | -0.085 | 0.455 | 0.331 | 0.609 | 0.676 | 1.54 (inactive) | 0.319 | 0.0139
C#CCCCON=C1C[C@@H](O)[C@@H](O)[C@@H]2[C@@H]3C(=O)N(c4cccc(Oc5ccccc5)c4)C(=O)[C@@H]3CC[C@H]12 | -0.2 | 0.744 | -0.129 | -0.264 | -0.87 | 0.248 | 0.425 | 1.2 (inactive) | -0.464 | -0.0193
C[C@@H](c1ccccc1)N1C(=O)[C@H]2[C@H]3[C@H](O)[C@H](O)CC(=NO[C@@H]4O[C@H](CO)[C@@H](O)[C@H](O)[C@H]4O)[C@H]3CC[C@H]2C1=O | -0.528 | -0.0577 | -0.0291 | 0.303 | 0.473 | 0.0437 | 0.343 | -0.412 (inactive) | 0.0934 | -0.0383
CCOC(=O)[C@H](Cc1ccccc1)NC(=O)CCC1CC(OC(=O)NCCc2ccc(F)cc2)CC2(CCCC(COC(=O)NCCc3ccccc3OC)O2)O1 (stereo not given in full) | -0.582 | 0.238 | -0.0592 | 0.82 | 0.879 | 0.729 | 1.22 | 0.865 (inactive) | 0.759 | -0.134
CC(CCN1CCc2nc(-c3ccccc3)c(-c3ccccc3)cc2C1)=NOC[C@@H](O)COCc1ccco1 | -0.278 | 0.424 | -0.0598 | 0.111 | 0.303 | 0.268 | 0.792 | 0.515 (inactive) | -0.0187 | -0.261
Cn1c(=O)n2n(c1=O)[C@H]1[C@H](O)[C@@H]3O[C@@H]3C(=NOCc3ccccc3)[C@H]1CC2 | -0.266 | 0.125 | -0.085 | -0.0229 | 0.0633 | -0.257 | 0.0977 | -0.928 (inactive) | -0.0977 | -0.0088
CC(=O)OC[C@H]1O[C@H](CC=NO[C@H](C)c2cn([C@H](CO)Cc3ccccc3)nn2)C=C[C@@H]1OC(C)=O | -0.789 | 0.379 | -0.087 | 0.541 | 0.911 | 1.33 | 0.711 | 0.235 (inactive) | 0.246 | -0.201
